UBC13 polyUb: inhibitors of human UBC13 polyubiquitin chain formation | P61088 | TR-FRET | inhibition, % at 20 µM | 330,000 tested, 0.47% active | AID 485273; in the data active = inhibition above about 45%, passing the limit was not always enough
Target sequence (P61088 whole entry, looked up): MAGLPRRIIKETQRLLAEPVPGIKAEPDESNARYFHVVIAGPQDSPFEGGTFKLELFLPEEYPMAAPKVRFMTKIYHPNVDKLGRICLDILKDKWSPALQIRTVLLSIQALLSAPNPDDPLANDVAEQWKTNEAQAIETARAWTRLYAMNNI
UBC9 SUMO inh: SUMOylation inhibition. P63279. HTRF SUMOylation assay, SAE1/SAE2 + UBC9, in vitro. inhibition, % at 35 µM. 290,000 tested, 0.36% active. AID 2006; in the data active = inhibition above about 50%, passing the limit was not always enough
Target sequence (P63279 whole entry, looked up): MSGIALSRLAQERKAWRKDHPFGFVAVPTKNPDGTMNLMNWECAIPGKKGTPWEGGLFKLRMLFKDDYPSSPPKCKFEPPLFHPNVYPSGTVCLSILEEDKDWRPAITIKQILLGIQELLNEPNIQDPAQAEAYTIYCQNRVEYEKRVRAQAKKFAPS
GRIN3A LBD mod: NR3A (human) ligand-binding domain modulation; Tm shift relative to glycine control, % at 25 µM; NR3A LBD differential scanning fluorimetry, Tm shift; 0% = protein alone, 100% = glycine-bound protein; 340,000 tested, 2.5% active;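 active = melting temperature shift of at least 10% of the positive control shift, at one fixed dose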
HGIII-sPLA2 inh: Blocks human group III sPLA2 activity. QFRET BODIPY PC-A2 liposome hydrolysis, fluorescence. inhibition, % at 12.2 µM. 370,000 tested, 0.56% active. AID 743126;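 active = inhibition above mean plus 3 SD of compounds lying within the high and low control bounds, cut at about 19% in these data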;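 note: 0% = median of test compound wells and 100% = no enzyme DMSO wells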
Numbers without * were called inactive; . = no result shown. A selection: hits, their analogues and other compounds. The true share with any hit is near 3.3%.

SMILES | UBC13 polyUb | UBC9 SUMO inh | GRIN3A LBD mod | HGIII-sPLA2 inh
CC(=O)Nc1ccc(S(=O)(=O)NCC2CCC(C(=O)NCCCN(C)Cc3ccccc3)CC2)cc1 (configuration not stated) | 0 | -5 | 15* | -6
Cc1ccc(NC(=O)Cc2ccc(OC(F)F)cc2)c(S(=O)(=O)N2CCOCC2)c1 | . | . | . | -7
O=C(/C=C/c1ccccc1)NC(NC(=S)Nc1ccc(C(=O)O)cc1)C(Cl)(Cl)Cl (configuration not stated) | -9 | 23 | 13* | -24
CCCc1c(C)nn(C(=O)/C(C#N)=N/Nc2ccccc2[N+](=O)[O-])c1C | -9 | 1 | 15* | 1
COc1cc(OC)c(/C=N/NC(=O)c2ccc(NC(C)=O)cc2)cc1Br | -3 | 50* | -2 | -2
S=C(Nc1ccc2cn[nH]c2c1)Nc1ccc(Cl)cc1Cl | 24 | 0 | 13* | 5
O=C(N/N=C/c1cccs1)[C@H]1C[C@@H]1c1ccccc1 | -4 | 5 | 22* | 4
Cc1ccc(C)c(NC(=S)NC(NC(=O)/C=C/c2ccccc2)C(Cl)(Cl)Cl)c1 (configuration not stated) | -15 | 31 | 14* | -10
COCCNC[C@@]12CO[C@H](c3ccc(Cl)cc3)N1[C@@H](c1ccc(Cl)cc1)SC2 | . | . | . | -10
CC(=O)N1CCN(C(=O)C2CCCN(C(=O)c3ccc4c(c3)NC(=O)CS4)C2)CC1 (configuration not stated) | . | . | . | -3
O=C(NC1=NC2(C=C3CCCCC3n3c(=O)n(-c4ccccc4)c(=O)n32)CN1CC1CC1)c1ccccc1 (configuration not stated) | . | . | . | -12
CCOc1ccc(N2C(=O)Nc3ccc(Br)cc3C2(O)C(=O)NCCCN(C)C)cc1 (configuration not stated) | 4 | 6 | 12* | 1
CCC(=C(c1ccccc1)c1ccc(OCCN(C)C)cc1)c1ccccc1 | . | . | . | 15
CN1C(=O)C(=O)N2C(=C[C@]3(c4c[nH]c5ccccc45)c4ccccc4N[C@H]23)C1=O | . | . | . | -1
Cc1nc(-c2ccc(NC(=O)c3ccc(Br)o3)cc2)cs1 | -3 | 10 | 20* | 3
COc1ccc(-n2c(C)c(C(C)=O)c3cc(OC(C)=O)ccc32)cc1 | 6 | 0 | -1 | 3
O=C1C2C3C=CC(c4ccccc4)(C2C(=O)N1c1cccc(Cl)c1)C1C(=O)N(c2cccc(Cl)c2)C(=O)C31 (configuration not stated) | 3 | -16 | 23* | -29
O=C(C1CCCN1S(=O)(=O)c1ccc(F)cc1)N1CCc2ccccc2C1 (configuration not stated) | . | . | . | 10
CC(C)NC(=O)N[C@@H]1C[C@@H]2O[C@H](CO)CC[C@@H]2O[C@@H]1CCc1ccc(-c2ccccc2F)cc1 | . | . | . | -2
COc1ccc(NC(=O)Nc2sc(=S)n(C)c2C)cc1 | 6 | 4 | 24* | 2
CCOC(=O)/C(=C\c1cn(C)c2ccccc12)[N+](=O)[O-] | 1 | 10 | 34* | -45
O=[N+]([O-])c1ccc(Sc2ccncn2)c([N+](=O)[O-])c1 | . | . | . | 3
Cn1c(=NC(=O)c2ccc(S(=O)(=O)N3CCCc4ccccc43)cc2)sc2cc(S(C)(=O)=O)ccc21 | -3 | 2 | -2 | 14
COC(=O)[C@H](C(C)C)N(CCCc1cn(Cc2ccccc2)nn1)S(=O)(=O)c1ccccc1Br | . | . | . | -17
COC(=O)c1cc(NC(=O)Nc2ccccc2)ccc1Cl | 6 | -1 | 39* | -15
SMILES | UBC13 polyUb | UBC9 SUMO inh | GRIN3A LBD mod | HGIII-sPLA2 inh
COc1ccc(-c2nc(SCC(=O)Nc3cc(C)on3)n[nH]2)cc1 | -6 | 50* | 10* | .
COc1cc(/C=C/C(=O)OCC(=O)NCc2ccco2)ccc1OC(F)F | -2 | -4 | 14* | -5
Cc1ccc(-c2nnc3ccc(SCC(=O)N4CCc5ccccc54)nn23)cc1 | 40 | 20 | 0 | 7
O=S(=O)(c1ccccc1Br)N(Cc1cn(CC2CCCCC2)nn1)C1CC1 | . | . | . | -5
CC(C)CC(CCOCCO)NC(=O)OCc1ccccc1[N+](=O)[O-] (configuration not stated) | . | . | . | 10
Fc1ccc2cc(-c3ccsc3)ncc2c1 | -7 | . | 35* | 3
NS(=O)(=O)c1ccc(NS(=O)(=O)c2ccc(NC(=O)c3ccc(-c4ccccc4)cc3)cc2)cc1 | -14 | 46 | 23* | -109
COC(=O)[C@]12C[C@H](CC(=O)NCCCN3CCCC3=O)C(=O)N(CCC3=CCCCC3)C1=C[C@H](C1CCCC1)O[C@@H]2C | . | . | . | -5
CCOC(=O)C1=C(C)OC(N)=C(C#N)C1c1ccsc1 (configuration not stated) | 4 | 0 | 11* | .
Cc1ccc2nc(NC(=O)CCNS(=O)(=O)c3ccc(Br)s3)sc2c1 | 6 | -8 | 11* | .
COc1ccc(Cc2c(N)nc(N)nc2N)cc1 | 5 | 10 | -2 | -4
CCOC(=O)CC[C@@]1(C(=O)OCC)C[C@@H](CC(=O)NCCCOC)C(=O)N2CCCC=C21 | . | . | . | -2
C=CCNC(=S)Nc1ccc2nsnc2c1 | -8 | 99* | -5 | 4
Cc1ccc(/C=N/NC(=O)CCCOc2ccc(Cl)cc2Cl)cc1 | 13 | -11 | 12* | -6
O=C(O)c1cccc(NC(=O)c2cn(-c3ccccc3)nc2-c2cccc(Br)c2)c1 | -15 | 22 | 15* | -43
N#Cc1ccc(NC(=O)Nc2cccc(C#N)c2)cc1 | . | 8 | 26* | -24
O=C(Nc1cccc(F)c1)OC1CC2CC1[C@H]1CCCCN1[C@H]2Cc1ccccc1 (some centres not stated) | . | . | . | -3
COc1ccc(Nc2nc(Cl)nc(Nc3ccc(OC)cc3)n2)cc1 | -5 | 26 | 17* | -2
O=[N+]([O-])c1ccc(N/N=C\c2cccnc2)nc1 | 6 | 29 | -1 | 4
COc1ccccc1-n1c(-c2cc(-c3ccc(F)cc3)n[nH]2)n[nH]c1=S | 6 | 19 | 19* | -5
COC(=O)c1ccc(NC(=O)C(=O)N2CCN(C(=S)Nc3ccc(C)cc3)CC2)cc1 | 2 | 16 | 11* | 4
NS(=O)(=O)c1ccc(NC(=O)c2cccc(N3C(=O)c4ccccc4C3=O)c2)cc1 | 2 | 27 | -1 | 3
CC(C)(C)N(Cc1cn(Cc2ccccc2)nn1)S(=O)(=O)c1ccccc1Br | . | . | . | 6
N#Cc1cccc(NC(=O)CC2CCCCC2)c1 | 8 | -1 | 12* | 2
CCc1nnc(NC(=O)c2ccc(-c3ccc(Cl)cc3)o2)s1 | -7 | 40 | 15* | 5
SMILES | UBC13 polyUb | UBC9 SUMO inh | GRIN3A LBD mod | HGIII-sPLA2 inh
O=C(Nc1cccnc1)c1ccc(F)cc1 | 4 | 10 | 2 | 9
COc1ccc(/C=N/NC(=O)c2ccc(F)cc2)cc1CN1CCc2cc(OC)c(OC)cc2C1C (configuration not stated) | 11 | 8 | -1 | -3
CCC(=O)Nc1ccc(NC(=O)c2ccc3c(c2)OCO3)cc1 | -1 | 10 | -2 | -1
COC(=O)[C@H](CC(C)C)N(CCc1cn(Cc2ccc(C)cc2)nn1)S(=O)(=O)c1ccccc1Br | . | . | . | -12
Fc1ccc(NC(=S)Nc2ccc(F)c(Cl)c2)cc1Cl | 12 | 10 | 12* | .
O=C1N(Cc2ccccc2)c2ccccc2C12CCCc1oc(CCc3ccccc3)nc12 (configuration not stated) | . | . | . | 3
Cc1cc(NCc2ccccn2)ccc1Br | 2 | -11 | 11* | 7
Cn1c(=O)c(NCCc2ccccc2)c2c3c(cccc31)C(=O)c1ccccc1-2 | -191 | 46 | 43* | -369
CCCN1C(=O)/C(=C/c2ccc(N3CCOCC3)cc2)NC1=S | -108 | -5 | -29 | 0
Oc1c(Br)cc(Br)cc1CNc1ccc(F)cc1 | -2 | 26 | 11* | -21
CC(=O)c1ccc(NC(=O)COc2ccccc2C(=O)Nc2ccccc2)cc1 | 16 | -4 | 15* | -1
